The results in this text go back to PubChem BioAssay (NCI).

Each structure is given as a SMILES string. The panel holds about 83,000 compounds, 20% with a hit somewhere; the sample as a whole holds those more often.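 The endpoint reported here, percent growth, reads 100 for growth as untreated, 0 for no net growth and -100 for all cells dead.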 Unmarked numbers belong to inactive results. The source made the active and inactive calls. Rule for the calls: active = growth percent below 10; inactive = the rest.

Common to all, as to experiment: NCI-60 one-dose screen, 48 h (100 = growth as untreated, 0 = no growth, -100 = all killed)
Common to all, as to settings: 10 µM unless noted

The subject of assay [1] is EKVX NSCLC.
Assay [2] concerns SN12C renal.
Assay [3] relates to UO-31 renal.
Assay [4] concerns ACHN renal.
Assay [5] relates to CAKI-1 renal.
The test system of assay [6] is A498 renal.
The subject of assay [7] is MOLT-4 leukemia.
The subject of assay [8] is SR leukemia.
The test system of assay [9] is RPMI-8226 leukemia.
Assay [10] relates to OVCAR-8 ovarian.
Assay [11] has as its system OVCAR-5 ovarian.
Assay [12] deals with OVCAR-4 ovarian.
For assay [13], the system named is SK-OV-3 ovarian.
Assay [14] concerns IGROV1 ovarian.
Assay [15] concerns OVCAR-3 ovarian.
In assay [16] the test system is HS 578T breast.
Assay [17] relates to NCI/ADR-RES ovarian.
Assay [18] concerns T-47D breast.
Assay [19] relates to CCRF-CEM leukemia.

Consider `C#C[C@]1(O)CC[C@H]2[C@@H]3CC=C4c5sc(-c6ccc(F)cn6)nc5CC[C@]4(C)[C@H]3CC[C@@]21C`, for which the growth is 25.4% in [1]; 58.7% in assay [2]; 52.7% in [3]; 47.2% in [4]; 20.6% in assay [5]; -24.7% (active) in assay [6]. Further, the growth in assay [7] is -7.92% (active); in [8] it was -2.25% (active); in assay [9], -26% (active); in [10] it was 42.8%; in assay [11] it was 59.9%; in assay [12] it was 57.8%. The growth in assay [13] is 21.2%; in assay [14], 49.8%; in assay [15], 56.2%; in assay [16], -16.2% (active); in assay [17], 44.8%; in assay [18] it was 39.9%.
For `Clc1ccc2oc3c(NCCCN4CCOCC4)c4ccccc4nc3c2c1`, the growth was 37.9% in assay [1]; 19.6% in assay [2]; 24.2% in assay [3]; 13.4% in [4]; 12.8% in [5]; -2.14% (active) in assay [6]. For the same compound, the growth in assay [19] was 27.6%; in assay [7], 4.08% (active); in assay [9], 11.4%; in [10], 23.3%; in assay [11] it was 30%; in assay [12], 36.9%. For the same compound, the growth in [13] is 57.8%; in assay [14], 16.9%; in [15] it was 64.5%; in assay [16], 37.8%; in assay [17], 29.2%; in [18] it was 51.7%.
Turning to `Clc1ccc2oc3c(NCCCn4ccnc4)c4ccccc4nc3c2c1`, the growth was 73.8% in assay [1]; 38.4% in [2]; 30% in [3]; 9.12% (active) in assay [4]; 30.6% in assay [5]; 14.3% in assay [6]. The growth was -5.22% (active) in assay [8]; 37.6% in [9]; 43.4% in assay [10]; 50.1% in [11]; 63% in assay [12]; 93.9% in assay [13]. The growth in assay [14] is 36.5%; in assay [15], 76.7%; in assay [16] it was 61.7%; in assay [17] it was 41.2%; in assay [18], 88.9%.
For `CCC/C=C/C=C/C(=O)N[C@@H](Cc1cc(F)cc(F)c1)C(=O)N[C@@H]1C(=O)N2CCC[C@H]2C(=O)N2CCCC[C@H]2C(=O)N[C@@H](C)C(=O)N2C[C@H](C)C[C@H]2C(=O)O[C@H]1C`, the growth in assay [1] was 32.1%; in assay [2], 20.3%; in assay [3] it was 29.7%; in [4], 23.1%; in [6], 3.26% (active); in assay [19], 28.9%. In addition, the growth in assay [7] is 34.7%; in assay [8], 27.1%; in [9], -0.71% (active); in assay [10] it was 18.4%; in [11] it was 24.6%; in [12], 22.3%. Moreover, the growth in [13] is 30%; in assay [14], 40.8%; in assay [15] it was 19.1%; in assay [16] it was 31%; in assay [17], 20.8%; in [18], 15.9%.
With `CS(=O)(=O)c1ccc(-c2nc3ccccn3c2-c2nc3ccc([N+](=O)[O-])cc3[nH]2)cc1`, the growth is 91% in assay [1]; 94.8% in assay [2]; 77.7% in assay [3]; 88.6% in assay [4]; 86.2% in assay [5]; 87.5% in assay [6]. Also, the growth in [7] is 90.3%; in assay [9] it was 95.1%; in assay [10], 94.5%; in assay [11] it was 97.8%; in assay [12] it was 93.2%; in [13], 107%. Further, the growth in [14] is 81%; in assay [15], 110%; in assay [16], 99.7%; in assay [17], 92.2%; in assay [18] it was 91.2%.
As to `Clc1ccc2c(OCCCN3CCOCC3)c3oc4ccccc4c3nc2c1`, the growth in assay [1] is 34.6%; in [2], 30.4%; in [3], 22.2%; in assay [4], 15.3%; in assay [5], 19.7%; in assay [6], 13.6%. Moreover, the growth in [7] was 11.7%; in assay [8], 11.9%; in assay [9], 29%; in [10], 31.2%; in assay [11] it was 35.1%; in [12], 59%. In addition, the growth was 71.8% in assay [13]; 19.7% in [14]; 69.5% in [15]; 38.4% in assay [16]; 36.3% in assay [17]; 40.8% in [18].
With `Nc1ncc(-c2ccc3ncnc(N4CCc5cc(F)c(Cl)cc54)c3c2)cc1CO`, the growth in [1] was -15.8% (active); in assay [2] it was 14.7%; in [3], 6.11% (active); in assay [4] it was 5.95% (active); in assay [6] it was -64% (active); in [19], 6.14% (active). Also, the growth is -14.6% (active) in assay [7]; -6.6% (active) in assay [8]; -25.4% (active) in assay [9]; 12.5% in [10]; 19.9% in [11]; 8.51% (active) in assay [12]. In addition, the growth in assay [13] was -18.4% (active); in [14], -54.7% (active); in assay [15], -19.8% (active); in assay [16] it was -18% (active); in assay [17], 9.17% (active); in assay [18], 0.798% (active).
In the case of `O=C1Nc2cc(Cl)ccc2/C1=C\c1ccc(OCc2ccc([N+](=O)[O-])cc2)cc1`, the growth was 82.5% in assay [1]; 79.5% in assay [2]; 50.7% in assay [3]; 43% in assay [4]; 64.6% in assay [5]; 81% in assay [6]. In addition, the growth is 5.4% (active) in [19]; 55.6% in assay [9]; 78.8% in [10]; 93.3% in assay [11]; 43.6% in assay [12]; 98% in [13]. Besides, the growth in assay [14] is 64.5%; in [15] it was 87.8%; in assay [16] it was 60.9%; in assay [17] it was 73.3%; in assay [18] it was 51.9%.
